Reference: the supplement of paper PMC10849652
The full data set covers some 7,900 targets. This sample favours those with a hit. About 0.6% of all pairs of compound and target were hits.

Key:
Test in all cases: log2 fold change, soluble protein after heating vs DMSO (PISA); higher = thermal stabilisation; K562 cells, 10 uM, 30 min; active = over 0.2 and 3.5 SD of the protein, either way, in both replicates (recomputed)
YAE1 = YAE1 (UniProt Q9NRH1)
Summary of the method: (§1)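 K562 cells at 2×10^6 cells/mL were treated with 10 μM compound for 30 min. Aliquots were heated for 3 min across 48°C-58°C, pooled, and extracted in PBS with 0.5% NP-40 at 4°C; soluble protein was the supernatant after 21,000xg for 90 min. Soluble protein was quantified by TMTpro 16plex LC-MS/MS with channel sums equalised, and reported as log2 fold change in thermal stability against DMSO controls, with values from duplicates.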

YBX1 [1] = biological target: YBX1 (UniProt P67809)
Chain of YBX1 (UniProt P67809) (P67809 whole entry, looked up): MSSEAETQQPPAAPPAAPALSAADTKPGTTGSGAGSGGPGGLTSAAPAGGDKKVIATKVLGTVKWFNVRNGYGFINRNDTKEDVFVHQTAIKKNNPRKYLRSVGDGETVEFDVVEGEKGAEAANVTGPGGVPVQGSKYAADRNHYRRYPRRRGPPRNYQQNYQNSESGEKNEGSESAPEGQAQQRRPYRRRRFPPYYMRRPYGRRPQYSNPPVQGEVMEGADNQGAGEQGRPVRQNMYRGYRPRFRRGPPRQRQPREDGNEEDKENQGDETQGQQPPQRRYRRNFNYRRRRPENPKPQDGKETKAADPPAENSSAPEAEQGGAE
Summary of the method: as §1

YES1 = YES1 (UniProt P07947)
Chain of YES1 (P07947 whole entry, looked up): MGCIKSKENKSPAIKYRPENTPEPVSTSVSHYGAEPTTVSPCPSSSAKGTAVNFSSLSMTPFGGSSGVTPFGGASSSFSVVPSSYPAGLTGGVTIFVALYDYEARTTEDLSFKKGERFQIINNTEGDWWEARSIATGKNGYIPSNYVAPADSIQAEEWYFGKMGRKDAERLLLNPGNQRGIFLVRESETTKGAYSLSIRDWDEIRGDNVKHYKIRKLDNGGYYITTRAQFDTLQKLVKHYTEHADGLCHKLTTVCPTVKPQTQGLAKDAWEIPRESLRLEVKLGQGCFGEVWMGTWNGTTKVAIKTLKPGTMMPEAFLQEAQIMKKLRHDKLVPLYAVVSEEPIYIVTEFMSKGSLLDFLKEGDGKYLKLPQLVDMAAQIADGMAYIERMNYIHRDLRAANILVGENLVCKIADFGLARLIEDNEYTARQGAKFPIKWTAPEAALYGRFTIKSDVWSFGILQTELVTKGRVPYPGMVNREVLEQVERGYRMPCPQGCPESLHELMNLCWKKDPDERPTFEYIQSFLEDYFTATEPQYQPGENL
Summary of the method: as §1

YIPF4 = YIPF4 (UniProt Q9BSR8)
Chain of YIPF4 (Q9BSR8 whole entry, looked up): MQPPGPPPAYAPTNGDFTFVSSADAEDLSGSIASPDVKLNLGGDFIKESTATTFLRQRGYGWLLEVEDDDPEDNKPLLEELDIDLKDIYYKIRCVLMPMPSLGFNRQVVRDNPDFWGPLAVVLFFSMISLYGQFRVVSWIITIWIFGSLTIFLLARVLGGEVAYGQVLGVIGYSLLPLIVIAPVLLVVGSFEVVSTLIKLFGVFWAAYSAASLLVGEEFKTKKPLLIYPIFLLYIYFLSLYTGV
Summary of the method: as §1

YIPF5 isoform 3 = YIPF5 isoform 3 (UniProt Q969M3)
Chain of YIPF5 isoform 3 (Q969M3 whole entry, looked up, canonical isoform): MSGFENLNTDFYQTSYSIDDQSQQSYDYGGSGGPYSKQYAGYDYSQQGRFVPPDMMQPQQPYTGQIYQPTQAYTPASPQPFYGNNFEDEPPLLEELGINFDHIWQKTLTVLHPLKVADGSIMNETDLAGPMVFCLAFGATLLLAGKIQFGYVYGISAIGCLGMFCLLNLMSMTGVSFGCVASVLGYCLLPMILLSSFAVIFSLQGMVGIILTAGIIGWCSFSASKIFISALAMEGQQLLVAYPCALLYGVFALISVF
Summary of the method: as §1

YIPF6 = YIPF6 (UniProt Q96EC8)
Chain of YIPF6 (Q96EC8 whole entry, looked up): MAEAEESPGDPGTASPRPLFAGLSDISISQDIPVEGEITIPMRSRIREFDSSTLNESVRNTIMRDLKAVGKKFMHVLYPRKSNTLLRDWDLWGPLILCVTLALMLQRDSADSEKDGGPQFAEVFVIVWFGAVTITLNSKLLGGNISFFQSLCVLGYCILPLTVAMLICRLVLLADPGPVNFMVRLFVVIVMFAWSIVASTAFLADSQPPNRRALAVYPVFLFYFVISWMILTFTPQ
Summary of the method: as §1

YLPM1 = YLPM1 (UniProt P49750)
Chain of YLPM1 (P49750 whole entry, looked up): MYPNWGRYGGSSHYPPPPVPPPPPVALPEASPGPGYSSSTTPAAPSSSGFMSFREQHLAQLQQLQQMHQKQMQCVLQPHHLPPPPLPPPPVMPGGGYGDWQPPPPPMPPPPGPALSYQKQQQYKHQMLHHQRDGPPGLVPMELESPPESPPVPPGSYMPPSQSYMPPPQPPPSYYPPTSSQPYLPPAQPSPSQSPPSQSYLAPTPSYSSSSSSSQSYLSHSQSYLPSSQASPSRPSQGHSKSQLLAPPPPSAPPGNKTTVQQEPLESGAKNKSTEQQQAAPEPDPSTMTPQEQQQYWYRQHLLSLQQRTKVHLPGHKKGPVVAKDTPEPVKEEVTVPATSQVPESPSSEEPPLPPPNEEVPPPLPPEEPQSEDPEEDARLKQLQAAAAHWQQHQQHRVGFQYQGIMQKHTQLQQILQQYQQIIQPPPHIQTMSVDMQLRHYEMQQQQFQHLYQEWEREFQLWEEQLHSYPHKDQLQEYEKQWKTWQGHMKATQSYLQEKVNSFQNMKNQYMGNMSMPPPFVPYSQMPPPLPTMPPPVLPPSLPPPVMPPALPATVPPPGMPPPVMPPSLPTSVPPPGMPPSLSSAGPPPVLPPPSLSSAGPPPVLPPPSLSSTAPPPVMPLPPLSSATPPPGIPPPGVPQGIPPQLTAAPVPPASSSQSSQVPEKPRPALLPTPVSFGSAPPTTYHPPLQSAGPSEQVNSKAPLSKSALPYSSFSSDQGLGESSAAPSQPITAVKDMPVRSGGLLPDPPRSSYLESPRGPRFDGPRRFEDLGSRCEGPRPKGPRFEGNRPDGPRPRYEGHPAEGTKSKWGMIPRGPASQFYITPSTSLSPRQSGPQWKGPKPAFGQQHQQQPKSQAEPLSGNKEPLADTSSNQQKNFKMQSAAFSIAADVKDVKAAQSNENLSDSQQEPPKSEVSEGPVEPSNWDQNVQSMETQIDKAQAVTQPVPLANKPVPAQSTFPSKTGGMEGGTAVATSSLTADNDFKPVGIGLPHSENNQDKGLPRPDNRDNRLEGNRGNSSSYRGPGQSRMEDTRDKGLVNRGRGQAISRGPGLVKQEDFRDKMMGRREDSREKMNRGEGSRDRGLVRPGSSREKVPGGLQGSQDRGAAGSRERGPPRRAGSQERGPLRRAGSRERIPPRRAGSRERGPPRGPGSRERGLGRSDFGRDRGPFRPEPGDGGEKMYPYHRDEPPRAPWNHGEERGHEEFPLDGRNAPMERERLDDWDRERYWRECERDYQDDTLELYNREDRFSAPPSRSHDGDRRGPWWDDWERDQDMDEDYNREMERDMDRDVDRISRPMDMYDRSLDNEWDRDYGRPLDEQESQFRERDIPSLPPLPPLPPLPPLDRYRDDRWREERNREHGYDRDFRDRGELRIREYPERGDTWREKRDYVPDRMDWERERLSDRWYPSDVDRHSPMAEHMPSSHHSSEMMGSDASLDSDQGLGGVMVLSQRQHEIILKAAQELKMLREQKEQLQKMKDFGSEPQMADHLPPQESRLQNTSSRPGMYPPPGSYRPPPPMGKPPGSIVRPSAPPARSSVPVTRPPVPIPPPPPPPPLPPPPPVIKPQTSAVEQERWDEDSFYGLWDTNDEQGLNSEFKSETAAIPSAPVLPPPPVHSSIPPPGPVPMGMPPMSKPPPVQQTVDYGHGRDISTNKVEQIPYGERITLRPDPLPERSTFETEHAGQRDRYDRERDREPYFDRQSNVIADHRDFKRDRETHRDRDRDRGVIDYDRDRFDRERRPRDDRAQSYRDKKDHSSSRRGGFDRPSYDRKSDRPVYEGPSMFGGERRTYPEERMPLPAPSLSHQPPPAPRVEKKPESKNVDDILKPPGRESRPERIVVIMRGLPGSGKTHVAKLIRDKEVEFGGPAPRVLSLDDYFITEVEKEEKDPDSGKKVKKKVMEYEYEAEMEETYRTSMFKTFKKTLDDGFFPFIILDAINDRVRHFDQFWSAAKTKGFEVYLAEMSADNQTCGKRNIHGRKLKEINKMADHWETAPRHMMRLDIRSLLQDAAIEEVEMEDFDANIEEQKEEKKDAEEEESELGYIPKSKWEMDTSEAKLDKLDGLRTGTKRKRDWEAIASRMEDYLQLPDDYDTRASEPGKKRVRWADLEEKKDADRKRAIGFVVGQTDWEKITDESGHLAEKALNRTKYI
Summary of the method: as §1

YOD1 = YOD1 (UniProt Q5VVQ6)
Chain of YOD1 (Q5VVQ6 whole entry, looked up): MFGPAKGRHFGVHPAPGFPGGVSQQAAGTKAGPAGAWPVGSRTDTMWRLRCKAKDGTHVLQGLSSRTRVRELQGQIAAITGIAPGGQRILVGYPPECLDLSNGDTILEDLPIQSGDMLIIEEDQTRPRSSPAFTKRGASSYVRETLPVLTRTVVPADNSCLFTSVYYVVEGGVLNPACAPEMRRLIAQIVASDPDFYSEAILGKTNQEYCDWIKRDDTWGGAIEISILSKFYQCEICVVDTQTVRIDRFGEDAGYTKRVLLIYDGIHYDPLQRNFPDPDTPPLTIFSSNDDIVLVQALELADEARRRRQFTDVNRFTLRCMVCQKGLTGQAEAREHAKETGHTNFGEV
Summary of the method: as §1

YPEL5 = YPEL5 (UniProt P62699)
Chain of YPEL5 (P62699 whole entry, looked up): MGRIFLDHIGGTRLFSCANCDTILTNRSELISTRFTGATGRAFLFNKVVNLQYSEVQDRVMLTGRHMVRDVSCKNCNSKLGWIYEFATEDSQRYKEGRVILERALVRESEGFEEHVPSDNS
Summary of the method: as §1

YBX1 [2] = biological target: YBX1 (UniProt C9J5V9)
Summary of the method: as §1

Measured: log2 fold change

Chain of YAE1 (Q9NRH1 whole entry, looked up): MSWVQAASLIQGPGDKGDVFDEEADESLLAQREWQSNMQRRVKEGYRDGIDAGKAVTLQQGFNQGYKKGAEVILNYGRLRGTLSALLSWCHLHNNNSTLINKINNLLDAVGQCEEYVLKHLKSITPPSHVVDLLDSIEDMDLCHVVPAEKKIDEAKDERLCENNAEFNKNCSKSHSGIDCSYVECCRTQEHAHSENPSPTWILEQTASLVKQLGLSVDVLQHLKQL

CS(=O)(=O)N1CCN(Cc2cc3nc(-c4cccc5[nH]ncc45)nc(N4CCOCC4)c3s2)CC1 [pictilisib]
inactive: YAE1 0.021 | YBX1 [1] 0.033 | YES1 0.093 | YIPF4 0.15 | YIPF5 isoform 3 0.027 | YIPF6 0.107 | YLPM1 0.065 | YOD1 -0.001 | YPEL5 0.172

C[C@@H](Oc1cc(-c2cnn(C3CCNCC3)c2)cnc1N)c1c(Cl)ccc(F)c1Cl [crizotinib]
active: YES1 -0.576
inactive: YAE1 -0.018 | YBX1 [2] 0.028 | YBX1 [1] 0 | YIPF4 0.054 | YIPF5 isoform 3 0.081 | YIPF6 -0.081 | YLPM1 -0.08 | YOD1 -0.052 | YPEL5 0.019

C/C(=N\NC(=O)c1cccc(S(=O)(=O)N2CCOCC2)c1)c1cc(Cl)ccc1O
inactive: YAE1 -0.051 | YBX1 [2] 0.233 | YBX1 [1] -0.242 | YES1 0.072 | YIPF4 -0.06 | YIPF5 isoform 3 0.016 | YIPF6 -0.067 | YLPM1 0.03 | YOD1 0.053 | YPEL5 0.032

Cc1cc(Nc2cc(N3CCN(C)CC3)nc(Sc3ccc(NC(=O)C4CC4)cc3)n2)n[nH]1 [tozasertib]
inactive: YAE1 0.033 | YBX1 [1] -0.041 | YES1 -0.45 | YIPF4 0.079 | YIPF5 isoform 3 -0.089 | YIPF6 -0.066 | YLPM1 -0.051 | YOD1 0.043

CNCc1ccc(-c2[nH]c3cc(F)cc4c3c2CCNC4=O)cc1 [rucaparib]
inactive: YAE1 -0.078 | YBX1 [1] 0.253 | YES1 0.169 | YIPF4 -0.028 | YIPF5 isoform 3 0 | YIPF6 0.055 | YLPM1 -0.07 | YOD1 -0.041 | YPEL5 0.002

CCCS(=O)(=O)Nc1ccc(F)c(C(=O)c2c[nH]c3ncc(-c4ccc(Cl)cc4)cc23)c1F [vemurafenib]
inactive: YAE1 0.019 | YBX1 [1] -0.12 | YES1 -0.159 | YIPF4 0.03 | YIPF5 isoform 3 -0.021 | YIPF6 -0.15 | YLPM1 0.017 | YOD1 -0.001 | YPEL5 -0.068

Cn1cncc1[C@@](N)(c1ccc(Cl)cc1)c1ccc2c(c1)c(-c1cccc(Cl)c1)cc(=O)n2C [tipifarnib]
inactive: YAE1 -0.008 | YBX1 [1] 0.242 | YES1 -0.001 | YIPF5 isoform 3 -0.059 | YIPF6 -0.035 | YLPM1 -0.048 | YOD1 -0.048 | YPEL5 0.125
active: YIPF4 0.31

CN1CCc2c(c3ccccc3n2Cc2ccc(C(=O)NO)cc2)C1 [Tubastatin A]
inactive: YAE1 -0.018 | YBX1 [1] 0.022 | YES1 0.094 | YIPF4 -0.028 | YIPF5 isoform 3 -0.103 | YIPF6 -0.01 | YLPM1 0.039 | YOD1 0.072

O=C1NC(=NCc2cccs2)S/C1=C\c1ccc2ncccc2c1
inactive: YAE1 -0.018 | YBX1 [2] -0.002 | YBX1 [1] -0.115 | YES1 0.094 | YIPF4 -0.006 | YIPF5 isoform 3 -0.008 | YIPF6 0.042 | YLPM1 0.057 | YOD1 0.066 | YPEL5 -0.021

CC(=O)c1cnc2ccc(-c3cc(Cl)c(O)c(Cl)c3)nc2c1N[C@H]1CC[C@H](CN(C)C)CC1
active: YES1 -0.819
inactive: YAE1 0.078 | YBX1 [2] -0.085 | YBX1 [1] 0.155 | YIPF4 -0.197 | YIPF5 isoform 3 0.023 | YIPF6 0.008 | YLPM1 -0.093 | YOD1 -0.04 | YPEL5 -0.173

O=C1c2ccccc2-c2n[nH]c3cccc1c23
inactive: YAE1 -0.048 | YBX1 [2] -0.143 | YBX1 [1] -0.051 | YES1 -0.153 | YIPF4 0.033 | YIPF5 isoform 3 -0.153 | YIPF6 -0.018 | YLPM1 0.02 | YOD1 0.012 | YPEL5 -0.158

NCC(=O)Nc1ccc(-n2nc(C(F)(F)F)cc2-c2ccc3c(ccc4ccccc43)c2)cc1
inactive: YAE1 -0.011 | YBX1 [1] 0.055 | YES1 0.001 | YIPF4 -0.004 | YIPF5 isoform 3 0.021 | YIPF6 0.071 | YLPM1 -0.069 | YOD1 -0.015 | YPEL5 0.129

NC1(Cc2ccc(Cl)cc2)CCN(c2ncnc3[nH]ccc23)CC1
inactive: YAE1 -0.022 | YBX1 [1] -0.159 | YES1 -0.059 | YIPF4 -0.016 | YIPF5 isoform 3 0.126 | YIPF6 -0.015 | YLPM1 0.102 | YOD1 -0.037

O=C(Nc1nc2ccccc2n1CCN1CCOCC1)c1cccc([N+](=O)[O-])c1 [IRAK-1-4 Inhibitor I]
inactive: YAE1 0.103 | YBX1 [2] 0.049 | YBX1 [1] -0.117 | YES1 -0.152 | YIPF4 0.093 | YIPF5 isoform 3 -0.035 | YIPF6 0.029 | YLPM1 -0.06 | YOD1 0.019 | YPEL5 -0.093

C[C@@H](N)c1ccc(C(=O)Nc2ccnc3[nH]ccc23)cc1
inactive: YAE1 0.1 | YBX1 [1] 0.28 | YES1 0 | YIPF4 -0.089 | YIPF5 isoform 3 -0.077 | YIPF6 -0.013 | YLPM1 -0.037 | YOD1 -0.04 | YPEL5 0.163

FC(F)(F)c1ccc(/C=C/c2nc(COc3ccc(CCCCn4ccnn4)cc3)co2)cc1 [mubritinib]
inactive: YAE1 -0.062 | YBX1 [1] -0.031 | YES1 -0.067 | YIPF4 0.024 | YIPF5 isoform 3 0.012 | YIPF6 0.036 | YLPM1 -0.038 | YOD1 0.108 | YPEL5 -0.202

Cc1cccc(CC(=O)N2CCc3c2ccc(-c2cn(C)c4ncnc(N)c24)c3F)n1
inactive: YAE1 0.008 | YBX1 [1] -0.024 | YES1 0.007 | YIPF4 -0.042 | YIPF5 isoform 3 0.06 | YIPF6 -0.006 | YLPM1 -0.05 | YOD1 0.041 | YPEL5 0.198

CC(C)N(C[C@H]1O[C@@H](n2cnc3c(N)ncnc32)[C@H](O)[C@@H]1O)[C@H]1C[C@@H](CCc2nc3cc(C(C)(C)C)ccc3[nH]2)C1 [pinometostat]
inactive: YAE1 0.011 | YBX1 [2] -0.093 | YBX1 [1] 0.053 | YES1 0.035 | YIPF4 -0.031 | YIPF5 isoform 3 0.016 | YIPF6 0.023 | YLPM1 0.003 | YOD1 -0.021 | YPEL5 0.068

CS(=O)(=O)CCNCc1ccc(-c2ccc3ncnc(Nc4ccc(OCc5cccc(F)c5)c(Cl)c4)c3c2)o1 [lapatinib]
inactive: YAE1 -0.052 | YBX1 [1] 0.317 | YES1 0.057 | YIPF4 -0.13 | YIPF5 isoform 3 -0.163 | YIPF6 0.061 | YLPM1 -0.028 | YOD1 0.01 | YPEL5 -0.113

CC(C)(C)Cn1c(N)nc2ccc(-c3[nH]c(C(C)(C)C)nc3-c3ccc(F)cc3)nc21 [ralimetinib]
inactive: YAE1 0.023 | YBX1 [1] 0.082 | YES1 -0.09 | YIPF4 -0.099 | YIPF5 isoform 3 -0.292 | YIPF6 -0.045 | YLPM1 0.043 | YOD1 -0.001 | YPEL5 -0.111

Cc1cccc(-c2[nH]c(C(C)(C)C)nc2-c2ccc3nccnc3c2)n1
inactive: YAE1 0.019 | YBX1 [2] -0.03 | YBX1 [1] -0.11 | YES1 0.008 | YIPF4 -0.067 | YIPF5 isoform 3 -0.073 | YIPF6 0.047 | YLPM1 0.043 | YOD1 0.026 | YPEL5 0.097

CNC(=O)c1ccc(Nc2ncc(C(F)(F)F)c(NCc3nccnc3N(C)S(C)(=O)=O)n2)cc1 [defactinib]
inactive: YAE1 0.026 | YBX1 [1] 0.301 | YES1 -0.199 | YIPF4 -0.016 | YIPF5 isoform 3 -0.019 | YIPF6 -0.041 | YLPM1 -0.019 | YOD1 -0.103 | YPEL5 -0.073

Cc1ccc(-n2nc(C(C)(C)C)cc2NC(=O)Nc2ccc(OCCN3CCOCC3)c3ccccc23)cc1 [doramapimod]
inactive: YAE1 -0.033 | YBX1 [2] 0.082 | YBX1 [1] 0.047 | YES1 0.006 | YIPF4 0.005 | YIPF5 isoform 3 0.041 | YIPF6 -0.036 | YLPM1 0 | YOD1 0 | YPEL5 0.039

CC(C)c1cnn2c(NCc3ccccc3)cc(NCCCCCCN)nc12
inactive: YAE1 0.057 | YBX1 [1] 0.038 | YES1 0 | YIPF4 -0.032 | YIPF5 isoform 3 0.008 | YIPF6 -0.044 | YLPM1 -0.086 | YOD1 -0.153 | YPEL5 -0.083

Cc1ccc2c(=O)c3ccccc3n(CCCN)c2c1C
active: YBX1 [1] -0.637
inactive: YAE1 0.022 | YES1 0.043 | YIPF4 0.215 | YIPF5 isoform 3 -0.006 | YIPF6 0.145 | YLPM1 0.023 | YOD1 0.063

O=C(Nc1cccc(Nc2ncc(Br)c(NCCc3cnc[nH]3)n2)c1)N1CCCC1
inactive: YAE1 -0.084 | YBX1 [1] 0.103 | YES1 -0.139 | YIPF4 -0.033 | YIPF5 isoform 3 0.033 | YIPF6 -0.013 | YLPM1 -0.083 | YOD1 -0.012
